Assay results reported in PubChem BioAssay (NCATS).
Results filed as inconclusive are left out. Activity calls are given as the source filed them. Unless noted, calls come from the whole dose curve; as a rule, active = well fitted curve in the direction sought with a large enough effect; inconclusive = small, poorly fitted or top-dose-only effect, or another doubt; inactive = no such curve, though single readings can be large; an effect the other way counts as inactive or inconclusive.

Columns and labels:
[1] = target: Rap guanine nucleotide exchange factor 3 (Homo sapiens) (UniProt O95398); assay: Confirmatory qHTS for antagonist of cAMP-regulated guanine nucleotide exchange factor 3 (EPAC1) (AID 1645880); note: nearly all actives have a fitted effect of over 55% in size; note: potency is the fitted concentration of half-maximal effect
In short: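 Released BODIPY-GDP fluoresces less than Rap1-bound BODIPY-GDP; the signal is followed at 480/540 nm at 5-min intervals over 30 min, after 5 min at room temperature. Reactions contain 100 nM EPAC1, 250 nM RAP1B-BODIPY-GDP and 50 uM GDP; results are normalized to ATA and DMSO.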

[2] = target: Rap guanine nucleotide exchange factor 3 (Homo sapiens) (UniProt O95398); assay: Confirmatory qHTS for agonist of cAMP-regulated guanine nucleotide exchange factor 3 (EPAC1) (AID 1645881); note: nearly all actives have a fitted effect of over 75% in size; note: potency is the fitted concentration of half-maximal effect;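 for activation: EPAC1 catalysed release of BODIPY-GDP from Rap1B seen as fluorescence loss; 100% = effect of cAMP agonist control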
[3] = target: Rap guanine nucleotide exchange factor 4 (Homo sapiens) (UniProt Q8WZA2); assay: Confirmatory qHTS for agonist of cAMP-regulated guanine nucleotide exchange factor 4 (EPAC2) (AID 1645884);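 note: nucleotide exchange releases bodipy-GDP from Rap1 and this lowers its fluorescence; % is set by controls: 0 for no effect and ±100 for the full control effect; nearly all actives have a fitted effect of over 65% in size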
[4] = target: Rap guanine nucleotide exchange factor 4 (Homo sapiens) (UniProt Q8WZA2); assay: Confirmatory qHTS for antagonist of cAMP-regulated guanine nucleotide exchange factor 4 (EPAC2) (AID 1645885); note: nearly all actives have a fitted effect of over 25% in size; note: potency is the fitted concentration of half-maximal effect; for activity change, negative = inhibition: % is set by controls: 0 for no effect and ±100 for the full control effect
[5] = target: Rap guanine nucleotide exchange factor 3 (Homo sapiens) (UniProt O95398); assay: Counterscreen qHTS for antagonist of cAMP-regulated guanine nucleotide exchange factor 3 (EPAC1) (AID 1645888); note: % of control where 0% means no effect
In short: (§1)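 Measured: fluorescence of BODIPY-GDP bound to Rap1B, which falls as exchange proceeds. Conditions include 50 uM competing GDP, 5 and 30 min reads, and a later cAMP challenge for antagonist detection.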

[6] = target: Rap guanine nucleotide exchange factor 3 (Homo sapiens) (UniProt O95398); assay: Counterscreen qHTS for agonist of cAMP-regulated guanine nucleotide exchange factor 3 (EPAC1) (AID 1645889); note: nearly all actives have a fitted effect of over 40% in size; note: potency is the fitted concentration of half-maximal effect; for activation: % of control where 0% means no effect
In short: as §1

[7] = target: Cytochrome P450 1A2 (Homo sapiens) (UniProt P05177); assay: p450-cyp1a2 (AID 410; calls by dose curve; note: potency is the fitted concentration of half-maximal effect)
In short: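 20nM CYP1A2, 100uM Luciferin-ME (=Km), 100mM KPO4; cpd 10 min RT; +NADPH regen, 60 min RT; stop/detect 20 min; luminescence. Normalized to furafylline 57 uM = full inhibition.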

[8] = target: Glucocorticoid receptor (Homo sapiens) (UniProt P04150); assay: GR-GFP Redistribution (AID 450;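 active = compounds whose dose series gives a full or clear partial fitted curve of increased nuclear translocation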; note: potency is the fitted concentration of half-maximal effect); conditions: U2OS GR-GFP nuclear translocation, laser cytometry, 2 h
[9] = target: Glucocorticoid receptor (Homo sapiens) (UniProt P04150); assay: GR-EFC Redistribution (AID 451; calls by dose curve; note: potency is the fitted concentration of half-maximal effect); conditions: CHO-K1 GR-EFC translocation, beta-gal luminescence, 2 h
In short: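 CHO-K1 cells stably expressing nuclear-localized β-gal enzyme acceptor and GR fused C-terminally to the enzyme donor fragment; ligand-driven nuclear translocation restores β-gal by complementation. Compounds titrated up to 46 uM final, 2 h at 37 °C; luminescence read.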

[10] = target: DNA dC->dU-editing enzyme APOBEC-3G (Homo sapiens) (UniProt Q9HC16); assay: qHTS for inhibitors of Vif-A3G interactions: Validation (AID 588379); note: 0% is about no effect
In short: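 Yellow fluorescence (Ex 488, Em 500-530) of Vif-coexpressing HeLa A3G-eYFP cells, scanned by Acumen cytometer, reports blocked A3G degradation. Cells plated at 700/well overnight at 37 deg C before compound addition, then a further overnight compound incubation at 37 deg C.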

[11] = target: Cytochrome P450 3A4 (Homo sapiens) (UniProt P08684); assay: qHTS Assay for Activators of Cytochrome P450 3A4 (AID 885); note: nearly all actives have a fitted effect of over 65% in size
In short: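 Luminescent readout of luciferin formed from 25 uM Luciferin-PPXE (KM level) by 20 nM CYP3A4 in 200 mM KPO4, with 60 min NADPH-driven reaction at room temperature after 10 min compound exposure. Ketoconazole (57 uM) defined 100% inhibition.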

[12] = Confirmation and Secondary Assay for Modulators of Hemoglobin Beta Chain Splicing at IVS2 654 locus (AID 910);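 note: per-well total GFP intensity by laser scanning cytometry after 2-day treatment; % of control where 0% means no effect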
In short: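 HeLa cells stably carrying EGFP interrupted by mutant beta-globin IVS2-654 intron (CMV-driven) were treated with compound for 2 days at 37C; corrected splicing was scored as total peak GFP intensity per well (488 nm excitation, 500-520 nm emission).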

[13] = Confirmation and Secondary Assay for Modulators of Hemoglobin Beta Chain Splicing at IVS2 705 locus (AID 930);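 note: HeLa cells stably expressing the EGFP-705 splicing reporter; series mostly up to about 46 µM; % of control where 0% means no effect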
In short: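 Restored EGFP fluorescence after 2-day compound exposure reports splicing correction in IVS2-705 EGFP reporter HeLa cells; positive control was 500 nM splice-blocking PNA oligo. Signal measured as well total peak GFP intensity (488 nm excitation).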

[14] = target: Ubiquitin carboxyl-terminal hydrolase 1 (Homo sapiens) (UniProt O94782); assay: Inhibitors of USP1/UAF1: Pilot qHTS (AID 504865);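 note: rhodamine fluorescence freed from ubiquitin-rhodamine substrate followed over time; top concentration of the series differs between compounds; % is set by controls: 0 for no effect and ±100 for the full control effect; nearly all actives have a fitted effect of over 35% in size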
In short: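 USP1/UAF1 complex at 1 nM preincubated 15 min at room temperature with compound, then Ub-Rho substrate added at 150 nM final. Fluorescence (480/540 nm) read kinetically in 50 mM HEPES pH 7.8, 0.5 mM EDTA, 1 mM TCEP, 0.1 mg/ml BSA, 0.01% Tween-20.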

[15] = target: Cytochrome P450 3A4 (Homo sapiens) (UniProt P08684); assay: qHTS Assay for Inhibitors and Substrates of Cytochrome P450 3A4 (AID 884); note: series mostly up to about 57 µM; % is set by controls: 0 for no effect and ±100 for the full control effect; nearly all actives have a fitted effect of over 50% in size
In short: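 Luminescent readout of luciferin produced by CYP3A4 (20 nM) dealkylation of Luciferin-PPXE, 25 uM (its KM). NADPH-driven reaction ran 60 min at RT after 10 min compound preincubation; data scaled to 57 uM ketoconazole as 100% inhibition.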

Rap guanine nucleotide exchange factor 4 (Homo sapiens), sequence (Q8WZA2 whole entry, looked up): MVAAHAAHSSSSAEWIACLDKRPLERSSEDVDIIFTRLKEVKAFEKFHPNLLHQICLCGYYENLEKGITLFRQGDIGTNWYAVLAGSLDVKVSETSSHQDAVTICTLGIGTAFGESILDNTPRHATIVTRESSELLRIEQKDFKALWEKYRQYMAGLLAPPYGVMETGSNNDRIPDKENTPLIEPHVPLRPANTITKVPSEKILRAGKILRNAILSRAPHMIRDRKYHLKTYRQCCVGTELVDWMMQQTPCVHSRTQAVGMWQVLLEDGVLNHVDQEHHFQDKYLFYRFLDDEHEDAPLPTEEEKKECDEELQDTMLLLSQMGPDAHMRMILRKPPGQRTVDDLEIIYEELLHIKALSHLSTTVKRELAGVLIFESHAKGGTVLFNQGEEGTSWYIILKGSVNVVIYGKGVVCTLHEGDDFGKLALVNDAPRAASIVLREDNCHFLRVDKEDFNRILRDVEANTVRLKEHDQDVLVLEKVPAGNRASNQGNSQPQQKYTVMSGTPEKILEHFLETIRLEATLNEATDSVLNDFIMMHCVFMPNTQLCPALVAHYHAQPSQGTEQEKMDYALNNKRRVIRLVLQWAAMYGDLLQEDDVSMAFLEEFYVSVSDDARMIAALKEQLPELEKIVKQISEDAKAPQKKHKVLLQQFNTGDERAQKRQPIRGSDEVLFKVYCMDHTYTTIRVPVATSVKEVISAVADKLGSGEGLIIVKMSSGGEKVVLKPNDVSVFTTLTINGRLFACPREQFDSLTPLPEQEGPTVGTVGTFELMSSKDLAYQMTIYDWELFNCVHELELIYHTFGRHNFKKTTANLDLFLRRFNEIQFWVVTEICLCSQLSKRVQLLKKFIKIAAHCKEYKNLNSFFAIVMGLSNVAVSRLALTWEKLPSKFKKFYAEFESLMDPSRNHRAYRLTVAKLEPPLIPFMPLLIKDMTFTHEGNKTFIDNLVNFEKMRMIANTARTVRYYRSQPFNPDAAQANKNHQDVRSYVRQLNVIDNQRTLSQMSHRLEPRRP
Cytochrome P450 3A4 (Homo sapiens), sequence (P08684 whole entry, looked up): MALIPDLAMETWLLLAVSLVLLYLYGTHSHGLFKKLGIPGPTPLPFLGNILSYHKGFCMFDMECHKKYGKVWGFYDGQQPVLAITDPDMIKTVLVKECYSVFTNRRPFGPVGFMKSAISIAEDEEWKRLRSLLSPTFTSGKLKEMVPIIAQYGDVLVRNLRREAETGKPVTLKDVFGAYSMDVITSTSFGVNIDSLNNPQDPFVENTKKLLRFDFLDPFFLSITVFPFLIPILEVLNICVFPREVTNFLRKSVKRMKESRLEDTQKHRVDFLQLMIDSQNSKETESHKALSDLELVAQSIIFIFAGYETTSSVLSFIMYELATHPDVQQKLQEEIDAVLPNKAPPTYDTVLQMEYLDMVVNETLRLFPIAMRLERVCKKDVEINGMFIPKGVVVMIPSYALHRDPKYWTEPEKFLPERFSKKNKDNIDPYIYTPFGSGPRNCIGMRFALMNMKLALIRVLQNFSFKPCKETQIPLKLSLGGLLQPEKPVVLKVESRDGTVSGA
Rap guanine nucleotide exchange factor 3 (Homo sapiens), sequence (O95398 whole entry, looked up): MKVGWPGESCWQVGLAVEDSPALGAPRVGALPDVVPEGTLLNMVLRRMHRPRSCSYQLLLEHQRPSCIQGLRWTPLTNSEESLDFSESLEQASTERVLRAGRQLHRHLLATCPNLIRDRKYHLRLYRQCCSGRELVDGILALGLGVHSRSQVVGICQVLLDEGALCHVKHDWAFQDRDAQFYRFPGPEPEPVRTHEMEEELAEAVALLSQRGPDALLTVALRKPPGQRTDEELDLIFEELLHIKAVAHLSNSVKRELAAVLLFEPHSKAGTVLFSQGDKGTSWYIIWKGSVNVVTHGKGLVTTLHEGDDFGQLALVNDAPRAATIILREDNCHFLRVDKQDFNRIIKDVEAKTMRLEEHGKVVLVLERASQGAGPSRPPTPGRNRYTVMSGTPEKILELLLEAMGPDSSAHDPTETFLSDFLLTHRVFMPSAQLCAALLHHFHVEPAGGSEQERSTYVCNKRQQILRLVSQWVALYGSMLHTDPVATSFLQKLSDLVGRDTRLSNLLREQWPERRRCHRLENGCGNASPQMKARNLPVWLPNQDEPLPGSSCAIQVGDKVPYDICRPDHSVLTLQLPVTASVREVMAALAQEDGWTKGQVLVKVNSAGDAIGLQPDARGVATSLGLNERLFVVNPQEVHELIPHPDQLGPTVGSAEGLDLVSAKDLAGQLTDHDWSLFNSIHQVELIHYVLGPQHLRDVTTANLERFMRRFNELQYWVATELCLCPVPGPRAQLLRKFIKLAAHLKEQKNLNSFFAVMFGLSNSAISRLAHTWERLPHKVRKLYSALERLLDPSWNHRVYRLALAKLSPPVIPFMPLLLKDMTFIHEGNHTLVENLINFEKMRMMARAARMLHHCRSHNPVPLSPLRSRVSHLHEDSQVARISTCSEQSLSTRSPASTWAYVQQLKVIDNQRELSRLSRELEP
Ubiquitin carboxyl-terminal hydrolase 1 (Homo sapiens), sequence (O94782 whole entry, looked up): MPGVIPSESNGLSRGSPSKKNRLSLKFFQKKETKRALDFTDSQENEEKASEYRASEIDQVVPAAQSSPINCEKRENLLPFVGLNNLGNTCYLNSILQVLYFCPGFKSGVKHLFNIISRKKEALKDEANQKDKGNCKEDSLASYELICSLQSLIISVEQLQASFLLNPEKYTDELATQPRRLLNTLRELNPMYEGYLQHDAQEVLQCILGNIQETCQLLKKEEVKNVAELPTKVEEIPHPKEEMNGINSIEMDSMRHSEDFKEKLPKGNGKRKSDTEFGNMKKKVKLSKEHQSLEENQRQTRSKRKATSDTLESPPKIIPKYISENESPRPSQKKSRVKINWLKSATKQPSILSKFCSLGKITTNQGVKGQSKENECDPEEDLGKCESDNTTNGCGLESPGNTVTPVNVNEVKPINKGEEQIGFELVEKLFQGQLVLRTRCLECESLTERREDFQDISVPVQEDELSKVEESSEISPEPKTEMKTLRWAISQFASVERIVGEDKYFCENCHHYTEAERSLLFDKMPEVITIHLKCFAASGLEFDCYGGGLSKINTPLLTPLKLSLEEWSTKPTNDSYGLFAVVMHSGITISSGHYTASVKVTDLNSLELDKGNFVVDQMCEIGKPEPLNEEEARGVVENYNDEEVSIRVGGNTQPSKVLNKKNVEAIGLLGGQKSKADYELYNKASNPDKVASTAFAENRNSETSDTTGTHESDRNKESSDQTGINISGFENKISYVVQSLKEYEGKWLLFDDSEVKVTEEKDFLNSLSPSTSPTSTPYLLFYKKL
Glucocorticoid receptor (Homo sapiens), sequence (P04150 whole entry, looked up, the tested form may be a part): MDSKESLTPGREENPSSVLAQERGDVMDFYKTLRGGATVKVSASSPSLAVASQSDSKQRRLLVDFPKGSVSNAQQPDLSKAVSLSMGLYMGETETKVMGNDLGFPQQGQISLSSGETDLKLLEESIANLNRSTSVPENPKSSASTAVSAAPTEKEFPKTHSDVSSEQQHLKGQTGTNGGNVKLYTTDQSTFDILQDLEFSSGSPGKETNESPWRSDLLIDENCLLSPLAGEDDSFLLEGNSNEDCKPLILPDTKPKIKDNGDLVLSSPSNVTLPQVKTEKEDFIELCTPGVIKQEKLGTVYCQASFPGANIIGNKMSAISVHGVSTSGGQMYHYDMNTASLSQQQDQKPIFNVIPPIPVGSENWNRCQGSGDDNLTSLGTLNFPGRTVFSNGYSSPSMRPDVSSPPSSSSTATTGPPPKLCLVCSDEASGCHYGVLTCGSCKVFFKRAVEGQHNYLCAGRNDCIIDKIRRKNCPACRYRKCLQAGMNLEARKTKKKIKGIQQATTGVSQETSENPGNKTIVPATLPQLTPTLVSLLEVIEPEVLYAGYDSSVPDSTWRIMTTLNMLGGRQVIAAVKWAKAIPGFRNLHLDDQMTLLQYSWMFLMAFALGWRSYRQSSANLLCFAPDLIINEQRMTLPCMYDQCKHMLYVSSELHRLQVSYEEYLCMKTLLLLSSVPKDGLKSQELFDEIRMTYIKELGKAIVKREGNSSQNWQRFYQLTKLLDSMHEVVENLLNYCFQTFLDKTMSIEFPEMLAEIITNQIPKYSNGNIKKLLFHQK
Cytochrome P450 1A2 (Homo sapiens), sequence (P05177 whole entry, looked up): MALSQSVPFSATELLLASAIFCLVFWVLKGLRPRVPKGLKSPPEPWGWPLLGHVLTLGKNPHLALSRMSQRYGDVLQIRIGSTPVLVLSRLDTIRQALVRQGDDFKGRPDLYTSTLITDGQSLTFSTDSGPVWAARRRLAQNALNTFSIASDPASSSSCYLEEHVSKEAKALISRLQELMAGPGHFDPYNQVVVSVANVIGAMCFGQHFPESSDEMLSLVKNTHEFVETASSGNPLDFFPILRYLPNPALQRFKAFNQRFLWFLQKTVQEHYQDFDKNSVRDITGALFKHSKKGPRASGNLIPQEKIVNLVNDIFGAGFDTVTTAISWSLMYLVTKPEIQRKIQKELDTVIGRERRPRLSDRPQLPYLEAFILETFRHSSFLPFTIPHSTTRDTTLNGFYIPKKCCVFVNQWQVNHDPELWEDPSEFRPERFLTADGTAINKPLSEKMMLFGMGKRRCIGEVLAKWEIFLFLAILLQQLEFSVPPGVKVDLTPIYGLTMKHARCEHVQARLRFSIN
DNA dC->dU-editing enzyme APOBEC-3G (Homo sapiens), sequence (Q9HC16 whole entry, looked up): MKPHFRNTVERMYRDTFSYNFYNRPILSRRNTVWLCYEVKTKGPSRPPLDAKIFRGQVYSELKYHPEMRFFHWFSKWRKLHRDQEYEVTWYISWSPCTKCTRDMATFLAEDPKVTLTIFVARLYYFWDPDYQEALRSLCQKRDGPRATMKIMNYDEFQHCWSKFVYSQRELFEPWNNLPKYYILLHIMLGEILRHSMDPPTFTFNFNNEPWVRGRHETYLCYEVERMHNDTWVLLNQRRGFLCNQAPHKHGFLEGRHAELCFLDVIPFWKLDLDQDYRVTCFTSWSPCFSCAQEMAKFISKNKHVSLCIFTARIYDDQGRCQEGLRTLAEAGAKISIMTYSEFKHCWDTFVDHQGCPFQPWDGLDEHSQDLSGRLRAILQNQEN

N#Cc1c(-c2ccccc2)nc(SCC(=O)N2c3ccccc3Sc3ccccc32)[nH]c1=O
active: Potency [1] 19 µM
inactive: Potency [2] | Potency [3] | Potency [4] | Potency [5] | Potency [6]

O=C(NCc1ccncc1)C1Cc2c(-c3ccccc3Oc3ccccc3)ccnc2O1 (stereo not given)
inactive: Potency [1] | Potency [2] | Potency [3] | Potency [4] | Potency [5] | Potency [6]

Clc1c(Cl)c(Cl)c2n[nH]nc2c1Cl
active: Potency [1] 75.7 µM | Potency [4] 19 µM
inactive: Potency [2] | Potency [3] | Potency [5] | Potency [6]

CCCCNC(=O)NC12CC3CC(CC(C3)C1)C2
inactive: Potency [1] | Potency [2] | Potency [3] | Potency [4] | Potency [5] | Potency [6]

O=c1c2ccccc2[nH]c(=S)n1-c1cccc(S(=O)(=O)N2CCCC2)c1
inactive: Potency [1] | Potency [2] | Potency [3] | Potency [4] | Potency [5] | Potency [6]

COC(=O)c1cc(OC)nc2ccc(Br)cc12
inactive: Potency [1] | Potency [2] | Potency [3] | Potency [4] | Potency [5] | Potency [6]

CC(Sc1ccccc1)C(=O)NNC(=O)c1csc(N2CCOCC2)n1 (stereo not given)
inactive: Potency [1] | Potency [2] | activation [3] 4.98% [at 17.1 µM, percent relative to cAMP agonist control] | Potency [4] | activity change, negative = inhibition [5] 1.84% [at 30.8 µM] | activation [6] 28.3% [at 30.8 µM]

CC1CCC2=NN(C(=O)c3ccco3)C(O)(C(F)(F)F)C2C1 (stereo not given)
inactive: Potency [1] | Potency [2] | activation [3] 4.2% [at 17.1 µM, percent relative to cAMP agonist control] | Potency [4] | activity change, negative = inhibition [5] -9.1% [at 30.8 µM] | activation [6] -2.19% [at 30.8 µM]

COc1ccc(/C=C(\NC(=O)c2cccs2)C(=O)Nc2ccc(C)cc2)cc1OC
inactive: Potency [2] | Potency [3] | Potency [4] | Potency [5] | Potency [6]
active: Potency [1] 47.8 µM

COc1cccc(OCCOc2ccc(/C=C3\C(=N)N4N=C(S(C)(=O)=O)SC4=NC3=O)cc2OC)c1
inactive: Potency [2] | Potency [3] | Potency [4] | Potency [5] | Potency [6]
active: Potency [1] 37.9 µM

CCOc1ccc(/C=C/C(=O)c2cc(Br)ccc(=O)c2O)cc1
inactive: Potency [2] | Potency [3] | Potency [4] | Potency [5] | Potency [6]
active: Potency [1] 33.8 µM

CN1CCS/C1=C/C=C1\SC(=S)N(CC(=O)O)C1=O
active: Potency [2] 50.1 µM | Potency [6] 14.1 µM
inactive: Potency [1] | activation [3] 15.2% [at 17.1 µM, percent relative to cAMP agonist control] | Potency [4] | activity change, negative = inhibition [5] 62.8% [at 30.8 µM]

COc1ccc(C(CC(=O)N2CCOCC2)c2c(OC)cc(OC)c3c(-c4ccccc4)cc(=O)oc23)cc1 (stereo not given)
active: Potency [1] 37.9 µM
inactive: Potency [2] | Potency [3] | Potency [4] | Potency [5] | Potency [6]

COc1cc(CCc2ccccc2)c(C(=O)O)c(O)c1CC=C(C)C
inactive: Potency [2] | Potency [3] | Potency [4] | Potency [5] | Potency [6]
active: Potency [1] 42.6 µM

COc1ccc(NC(=O)c2ccc(NC3=NC4CS(=O)(=O)CC4S3)cc2)cc1 (stereo not given)
inactive: Potency [1] | Potency [2] | activation [3] 1.91% [at 17.1 µM, percent relative to cAMP agonist control] | Potency [4] | activity change, negative = inhibition [5] -1.99% [at 30.8 µM] | activation [6] 0.693% [at 30.8 µM]

CC(C(=O)Nc1ccccc1-c1ccccc1)N1CCN(C(=O)c2ccccc2)CC1 (stereo not given)
inactive: Potency [1] | Potency [2] | activation [3] 12.7% [at 17.1 µM, percent relative to cAMP agonist control] | Potency [4] | activity change, negative = inhibition [5] 16.7% [at 30.8 µM] | activation [6] 29% [at 30.8 µM]

Cc1ccc2nc(-c3ccccc3)c(Cc3ccccc3C(F)(F)F)n2c1
inactive: Potency [1] | Potency [2] | Potency [3] | Potency [4] | Potency [5] | Potency [6]

Cc1ccc(-n2nc3c(=O)n(CCCC(=O)NCc4ccccc4F)nc(C)c3c2C)cc1
inactive: Potency [1] | Potency [2] | Potency [3] | Potency [4] | Potency [5] | Potency [6]

COc1ccccc1Cc1nc2ccccc2nc1SCC(=O)Nc1ccccc1C(F)(F)F
inactive: Potency [1] | Potency [2] | Potency [3] | outcome [4] inactive [at 12.7 µM] | Potency [5] | Potency [6]

CCc1nc(C)cn1S(=O)(=O)c1cc(C)c(OC)cc1C
inactive: Potency [1] | Potency [2] | Potency [3] | Potency [4] | Potency [5] | Potency [6]

N#Cc1c(-c2ccccc2)nc(SCC(=O)Nc2ccc(OC(F)(F)Cl)cc2)[nH]c1=O
active: Potency [1] 67.5 µM | Potency [4] 12 µM
inactive: Potency [2] | Potency [3] | Potency [5] | Potency [6]

C=CCOC(=O)C1=C(C)Nc2nnnn2C1c1cccs1 (stereo not given)
inactive: Potency [1] | Potency [2] | Potency [3] | Potency [4] | Potency [5] | Potency [6]

Cc1ccc(S(=O)(=O)N2[C@@H](c3ccc(Br)cc3)C(C(=O)O)=CC[C@H]2c2ccc(Cl)cc2)cc1
active: Potency [1] 75.7 µM
inactive: Potency [2] | Potency [3] | Potency [4] | Potency [5] | Potency [6]

CCc1nc2c(OCc3ccc(OC(F)F)cc3)cccn2c1N(C)C(=O)c1ccc(OC)cc1
inactive: Potency [1] | Potency [2] | Potency [3] | Potency [4] | Potency [5] | Potency [6]

O=C(CCCCCl)Nc1c2c(nc3ccccc13)CCC2
inactive: Potency [1] | Potency [2] | activation [3] 1.22% [at 17.1 µM, percent relative to cAMP agonist control] | Potency [4] | activity change, negative = inhibition [5] -8.13% [at 30.8 µM] | activation [6] -2.96% [at 30.8 µM]

Cc1cccc(NC(=S)NC(=O)c2oc3ccccc3c2C)n1
inactive: Potency [1] | Potency [2] | Potency [3] | Potency [4] | Potency [5] | Potency [6]

COc1c(-c2ccccc2)oc2c(ccc3occc32)c1=O
active: Potency [7] 0.0251 µM
inactive: Potency [8] > 46 µM | Potency [9] > 46 µM | outcome [10]

COc1ccc(-c2coc3cc(OC(C)=O)cc(OC(C)=O)c3c2=O)cc1
inactive: Potency [11] | Potency [12] | Potency [13] | Potency [14]

COc1cccc(NC(=O)Cn2cc(C(=O)C3CC3)c3ccccc32)c1
inactive: Potency [2] | Potency [3] | Potency [4] | Potency [5]

O=C(Nc1ccncc1)c1ccc2ncsc2c1
inactive: Potency [2] | Potency [3] | Potency [4] | Potency [6]

CC1(C)C2CC[C@@]1(C)C(=O)C2
inactive: Potency [15] | Potency [12] | Potency [13] | Potency [14]

O=C(/C=C/c1ccccc1)c1ccc(O)cc1
inactive: Potency [11] | Potency [12] | Potency [13] | Potency [14]

Cc1cc(C)c2c(CN3CCCCC3)cc(=O)oc2c1
inactive: Potency [2] | Potency [3] | Potency [4] | Potency [5] | Potency [6]
